Experimental data from PubChem BioAssay AID504848 (National Center for Advancing Translational Sciences (NCATS), 2011).
Among all 2,300 compounds or so, about 1,400 (61%) were called active. Inconclusive results (about 29%) are left out. The set was probably picked from earlier hits. The list shows a part of the results. Values without a mark were called inactive. Calls come from the whole dose curve; as a rule, active = well fitted inhibition curve with a large enough effect; inconclusive = small, poorly fitted or top-dose-only effect, or effect the other way; inactive = no such curve, though single readings can be large or run the other way.

Assay: Confirmation screen for delayed death inhibitors of the malarial parasite plastid, 96 hour incubation; note: nearly all actives have a fitted effect of over 60% in size
Settings: P. falciparum luciferase growth in erythrocytes; series mostly up to 28.7 µM; activity change, negative = inhibition: at the top concentration
In short: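 Two-generation (96 h, 37 C) exposure of P. falciparum carrying an integrated firefly luciferase reporter in erythrocytes, 0.1% parasitemia and 2% hematocrit final, Albumax-supplemented RPMI. Luminescence decrease measures growth inhibition.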
% is set by controls: 0 for no effect and ±100 for the full control effect; potency is the fitted concentration of half-maximal effect.

| Compound | Potency | activity change, negative = inhibition |
| --- | --- | --- |
| COc1ccccc1N1CCN(C(=O)c2ccc3[nH]c4c(c3c2)CCCC4)CC1 | 11.2 µM (active) | – |
| Cc1cc(F)ccc1S(=O)(=O)Nc1ccccc1C(=O)Nc1ccccc1-c1nc2ccccc2[nH]1 | 4.47 µM (active) | – |
| CCc1ccc(/C=C2\SC(=S)N(CCCC(=O)Nc3ccccc3C(=O)O)C2=O)cc1 | 15.8 µM (active) | – |
| O=C(Nc1ccc(C2=NCCN2)cc1)c1ccc(C(=O)Nc2ccc(C3=NCCN3)cc2)c(Cl)c1 | 0.0708 µM (active) | – |
| O=C(O)c1ccc(C=C(c2nc3ccccc3s2)c2nc3ccccc3s2)cc1 | 15.8 µM (active) | – |
| CC1CN(C(=O)N2c3ccccc3Sc3ccccc32)CC(C)O1 (stereo not drawn) | 10 µM (active) | – |
| Cc1nnc(N2CCCC(C(=O)NCc3cccc(F)c3)C2)c2nn(-c3ccccc3)c(C)c12 (stereo not drawn) | 12.6 µM (active) | – |
| COc1ccc(C#Cc2ccc3c(=O)c4ccccc4n(C)c3c2)cc1 | 10 µM (active) | – |
| Nc1nnnn1/N=C/C(Br)=C/c1ccccc1 | 12.6 µM (active) | – |
| COc1ccc(C(=O)/C=C/c2ccccc2)c(OC)c1 | 7.94 µM (active) | – |
| COc1ccc(NC(=O)CCCn2cc([N+](=O)[O-])cn2)cc1 | – | -11.8% |
| CC[C@@H](C)C(NC(=O)OC(C)(C)C)c1cn([C@@H](Cc2ccc(O)cc2)C(=O)N2CCN(C(=O)OC(C)(C)C)CC2)nn1 (stereo partly drawn) | 8.91 µM (active) | – |
| COc1ccc(NC(=O)C#Cc2ccccc2)cc1 | 7.94 µM (active) | – |
| CCC(CC)N1CCN(Cc2nc3ccc([N+](=O)[O-])cc3c(=O)n2-c2ccccc2F)CC1 | – | -22.7% |
| Cc1c(OC(C)C(=O)N2C[C@H]3C[C@@H](C2)c2cccc(=O)n2C3)ccc2c3c(c(=O)oc12)CCC3 (stereo partly drawn) | 11.2 µM (active) | – |
| CN(C)S(=O)(=O)c1cc(NC(=O)C2=COCCO2)ccc1Cl | 10 µM (active) | – |
| CC(=O)N(C)C1=C(N2CCOCC2)C(=O)c2ccccc2C1=O | 0.0355 µM (active) | – |
| CN1CCN(C(=O)c2cc(COc3c(F)cccc3F)on2)CC1c1ccccc1 (stereo not drawn) | – | -16% |
| Cc1ccc(NC(=O)COc2ccccc2C#N)cc1S(=O)(=O)N1CCCCCC1 | 12.6 µM (active) | – |
| O=C1c2ccccc2C(=Nc2ccccc2)C1c1cccc(Br)c1 (stereo not drawn) | 3.98 µM (active) | – |
| CC(C)N1CCc2c(sc(NC(=S)NC(=O)c3ccccc3)c2C#N)C1 | 2 µM (active) | – |
| O=C(NCc1ccccc1)C1=C[C@@H](c2coc3ccccc3c2=O)C[C@@H](OCc2ccc(CO)cc2)O1 | 7.08 µM (active) | – |
| Cc1cccc(N(C)C(=O)CN(C)S(=O)(=O)c2ccc3c(c2)c(=O)n(C)c(=O)n3C)c1 | 12.6 µM (active) | – |
| CCc1cc(SC#N)ccc1N | 8.91 µM (active) | – |

| Compound | Potency | activity change, negative = inhibition |
| --- | --- | --- |
| COc1ccc(CCC(C)N2CCC(Oc3ccc(C(=O)N4CCCC4)cc3)CC2)cc1 (stereo not drawn) | 10 µM (active) | – |
| O=C(NC1CCCCC1)N1CCN(c2ccc([N+](=O)[O-])cc2)CC1 | 12.6 µM (active) | – |
| N#C/C(=C\c1coc2ccccc2c1=O)C(N)=S | 11.2 µM (active) | – |
| COc1ccc(C(=O)NC2CC2)cc1OC1CCN(Cc2ccccc2)CC1 | 14.1 µM (active) | – |
| O=C(c1cccs1)N1N=C(c2ccccc2)CC1c1ccccc1O (stereo not drawn) | 2.82 µM (active) | – |
| Cc1ccc(S(=O)(=O)Nc2ccc(C(=O)Nc3ccncc3)cc2)cc1 | 12.6 µM (active) | – |
| COCCn1c(SCc2csc(-c3ccccc3)n2)nc2ccccc21 | 12.6 µM (active) | – |
| COc1ccccc1Nc1nnc(SCC(=O)N2CCCC2)s1 | 2.51 µM (active) | – |
| CN(C)c1ccc(NC(=S)NC23CC4CC(CC(C4)C2)C3)cc1 | 1.58 µM (active) | – |
| Cc1ccc2c(c1)C1CC(C)(O2)N(c2cccc(C(=O)N3CCN(c4ccccn4)CC3)c2)C(=O)N1 (stereo not drawn) | 12.6 µM (active) | – |
| COc1cccc(/C=C2\SC(N3CCCC(C)C3)=NC2=O)c1OC (stereo not drawn) | 11.2 µM (active) | – |
| CCC(C)[C@H](NC(=O)[C@H](Cc1ccccc1)n1c(=O)[nH]c2ccccc2c1=O)C(=O)NCC1CCC(C(=O)O)CC1 (stereo partly drawn) | 11.2 µM (active) | – |
| CCC(=O)Nc1cccc(C(=O)/C=C/c2ccccc2)c1 | 12.6 µM (active) | – |
| Cc1ccsc1/C=N/NC(=O)c1nnn(-c2nonc2N)c1-c1ccc2c(c1)OCO2 | 0.891 µM (active) | – |
| CCC(=O)Nc1cccc(C(=O)/C=C/c2cc(Br)ccc2OC)c1 | 7.94 µM (active) | – |
| CN1C(=O)C(C)(C)c2cc(S(=O)(=O)NCC3CCC(C(=O)NCc4ccc(F)cc4)CC3)ccc21 (stereo not drawn) | 11.2 µM (active) | – |
| CCN(CC)c1ccc(/C=N/Nc2nc3ccccc3[nH]2)cc1 | 2.51 µM (active) | – |
| N#Cc1cc(S(=O)(=O)c2ccccc2)c(N)[nH]c1=O | – | -5.71% |
| N#Cc1cc(C(=O)c2cc(Cl)ccc2O)cn(-c2ccccc2)c1=O | 12.6 µM (active) | – |
| COc1ccc(NC(=O)NC2CCCCCCC2)c(OC)c1 | 11.2 µM (active) | – |
| COCCNC(=O)CCCCCN1C(=O)CCC1=O | – | -10.7% |
| COc1ccc(CN(C(=O)/C=C/C(=O)c2ccc(OC)cc2O)C(C(=O)NC2CCCCC2)c2ccncc2)cc1 (stereo not drawn) | 6.31 µM (active) | – |
| S=c1[nH]nc(-c2ccccn2)n1/N=C/c1ccc(-c2ccccc2Br)o1 | – | -12.3% |
| CC1(C)Cc2nc(-c3ccccc3)nc(SCC(O)CO)c2CO1 (stereo not drawn) | 12.6 µM (active) | – |

| Compound | Potency | activity change, negative = inhibition |
| --- | --- | --- |
| CCCc1ccc(C(=O)NC(=O)c2ccccc2O)cc1 | 0.562 µM (active) | – |
| Fc1ccc(Nc2nc(N3CCOCC3)nc(N3CCOCC3)n2)cc1 | 12.6 µM (active) | – |
| COc1ccc(-c2cc(C(=O)Nc3cc(C)n(Cc4ccc(Cl)cc4)n3)no2)cc1OC | 0.316 µM (active) | – |
| COc1ccc(Cl)cc1C(=O)Nc1ccncc1 | 12.6 µM (active) | – |
| O=C(Nc1ccccc1)N1CCC(O)(c2cccc(C(F)(F)F)c2)CC1 | 12.6 µM (active) | – |
| Cc1cccc(NC(=O)COC(=O)c2cccc3c2C(=O)c2ccccc2C3=O)c1C | 12.6 µM (active) | – |
| O=C1c2cccc3cc([N+](=O)[O-])cc(c23)C(=O)N1CCN1CCCC1 | 12.6 µM (active) | – |
| COc1ccc(S(=O)(=O)N/N=C(/C)c2ccco2)cc1 | – | -15.7% |
| O=C(Nc1ccc(Cl)cc1)c1ccc(CN2CCc3ccccc3C2)cc1 | 14.1 µM (active) | – |
| O=C(CCl)c1ccc2c(c1)CCN2C(=O)C1CCCCC1 | 11.2 µM (active) | – |
| COc1cccc(NC(C)C(=O)Nc2cc([N+](=O)[O-])ccc2Cl)c1 (stereo not drawn) | 3.16 µM (active) | – |
| O=C(Oc1nsnc1N1CCCCC1)N1CCOCC1 | 10 µM (active) | – |
| COC(=O)c1c(-c2ccccc2)csc1NC(=O)c1c(-c2ccccc2)noc1C | 14.1 µM (active) | – |
| CCN(CC)S(=O)(=O)c1cccc(NC(=O)c2cc(-c3cccs3)nn2-c2ccccc2)c1 | 12.6 µM (active) | – |
| OC(c1ccccc1)(c1ccccc1)C1CCN(C(=S)NCCc2ccccc2)CC1 | 5.01 µM (active) | – |
| COc1cc(NCc2ccc3nc(N)nc(N)c3c2C)cc(OC)c1OC | 0.199 µM (active) | – |
| CC(C)(C)OC(=O)[C@H]1[C@H](c2ccc([N+](=O)[O-])cc2)C2(C(=O)c3ccccc3C2=O)C2c3ccccc3C=NN21 (stereo partly drawn) | 5.01 µM (active) | – |
| C=CCNC(=O)c1onc(CSc2ccc(Cl)cc2)c1C(=O)O | – | -15.9% |
| CCc1ccc(NC(=O)CN(c2cc(C)cc(C)c2)S(=O)(=O)c2c(C)[nH]c(=O)[nH]c2=O)cc1 | 12.6 µM (active) | – |
| COc1ccc2nc3sc(C(=O)NCCN4CCc5ccccc5C4)cc3cc2c1 | 2.24 µM (active) | – |
| CN(Cc1c(C(=O)N/N=C/c2cccc(O)c2)nnn1-c1nonc1N)c1ccccc1 | – | -21.5% |
| CC(=O)N1CCN(S(=O)(=O)c2cccc(C(=O)NCCC3=CCCCC3)c2)CC1 | 12.6 µM (active) | – |
| C=CCSC(=C(C#N)C#N)c1cc2c([nH]1)CCCC2 | 4.47 µM (active) | – |
| CCOC(=O)C1(CCc2ccccc2)CCN(Cc2ccccn2)CC1 | 2.51 µM (active) | – |

| Compound | Potency | activity change, negative = inhibition |
| --- | --- | --- |
| CCOc1ccccc1C(=O)NCC(=O)NCCc1ccc(S(N)(=O)=O)cc1 | – | 6.57% |
| O=C(CCCO)NNc1c2ccccc2nc2ccccc12 | 6.31 µM (active) | – |
| O=C(COc1ccccc1Cl)NC(=S)N1CCc2ccccc21 | 14.1 µM (active) | – |
| Cn1nnnc1Sc1ncnc2scc(-c3cccs3)c12 | 8.91 µM (active) | – |
| CCOC(=O)CSc1nnc(NC(=O)c2cccc([N+](=O)[O-])c2)s1 | 11.2 µM (active) | – |
| COc1ccc(C2(CCN)CC(C)N(C)CC2C)cc1 (stereo not drawn) | 15.8 µM (active) | – |
| O=C(c1cccc(S(=O)(=O)N2CCc3ccccc32)c1)N1CCN(c2ccccc2)CC1 | 11.2 µM (active) | – |
| CCOC(=O)C1CCCN(C(=O)c2cc3cc4ccc(OC)cc4nc3o2)C1 (stereo not drawn) | 7.94 µM (active) | – |
| Cc1ccc(Cl)cc1N1CCN(Cc2nc3c(c(=O)[nH]c(=O)n3C)n2CCc2ccccc2)CC1 | 3.98 µM (active) | – |
| COc1ccc(C)cc1-n1c(SCC(=O)Nc2cc(C)on2)nc2sc(C)c(C)c2c1=O | 2 µM (active) | – |
| COc1ccc(NC(=O)c2ccc(CN3CCN(c4ccccc4)CC3)cc2)cc1OC | 12.6 µM (active) | – |
| Cc1onc(NC(=O)c2ccc([N+](=O)[O-])o2)c1Br | 11.2 µM (active) | – |
| O=C(CCN1C(=O)/C(=C\c2ccc(F)cc2)SC1=S)Nc1ccccc1 | – | 9.76% |
| COc1ccc(C)cc1N(CC(=O)Nc1ccc(S(=O)(=O)N2CCCC2)cc1)S(C)(=O)=O | 8.91 µM (active) | – |
| COC(=O)C1=C(C)Nc2ncnn2C1c1ccccn1 (stereo not drawn) | – | -14% |
| O=C(NC1CCCC1)C1CC(=O)N(CCc2ccccc2)C1 (stereo not drawn) | – | -58% |
| COc1ccccc1NC(=O)c1oc2ccccc2c1NC(=O)C1CC1 | 7.94 µM (active) | – |
| CCCSCCCNC(=O)c1ccccc1NC(=O)C1=CSCCO1 | 12.6 µM (active) | – |
| C=CCNC(=O)c1onc(CSc2cccc3ccccc23)c1C(=O)O | – | -23.7% |
| COc1ccc(CCNC(=O)C(=O)NCC2OCCN2S(=O)(=O)c2ccc3c(c2)OCCO3)cc1OC (stereo not drawn) | 11.2 µM (active) | – |
| S=C(NCc1ccncc1)Nc1ccc(Br)cc1Cl | 12.6 µM (active) | – |
